{
  "source": "PubChem BioAssay AID652067",
  "about": "(The Scripps Research Institute Molecular Screening Center, 2013)",
  "note": "The whole screen tested about 370,000 compounds, of which about 5,400 (1.5%) were called active. The sample holds actives, similar compounds and a random draw of the others, so the mix is not that of the screen. Values without a mark were called inactive.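 The calls were made as follows: active = activation above the mean of all tested compounds plus 3 SD (cut at about 5.5% in these data); inactive = the rest.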",
  "data": [
    {"test_system": "DAF-12 nuclear receptor (Haemonchus contortus)", "test": "hcDAF-12 driven luciferase reporter activation – cell-based, luminescence, HEK293, lit1-tk-luc reporter, primary screen (AID 652067);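 also: 100% = response to 3 µM Δ7-dafachronic acid high control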", "conditions": "HEK293 hcDAF-12 lit1-tk-luc reporter, at 6.8 µM, hits give high values", "values": [
      {"smiles": "COc1ccc(C(=O)CC2C(=O)N(C)C(=O)N(C)C2=O)cc1", "activation": "0.97%"},
      {"smiles": "CS(=O)(=O)N1CCC2CCNC2C1", "note": "(stereo not given)", "activation": "-0.6%"},
      {"smiles": "Cc1cc(C)c2c(c1)NP(=S)(c1ccccc1)N2", "note": "(stereo not given)", "activation": "4.47%"},
      {"smiles": "CCC/C(=N\\O)c1c[nH]c2ccccc12", "activation": "6.34% (active)"},
      {"smiles": "CO[C@H]([C@H](C)/C=C/N(C)C=O)[C@@H](C)C(=O)CC[C@H](C)[C@H](O)[C@H](C)[C@H]1OC(=O)/C=C/C(C)=C/[C@H](O)[C@H](OC)C[C@@H]2C=CC[C@@H](C[C@H](OC)[C@@]3(CO3)[C@@H](OC)C[C@@H](OC)[C@@H]1C)O2", "activation": "0.14%"},
      {"smiles": "Cc1ccc(C2CN(C)CC2C(=O)c2ccc(F)cc2)cc1", "note": "(stereo not given)", "activation": "0.06%"},
      {"smiles": "CCCCCn1c(=O)c(C(=O)Nc2c(C)n(C)n(-c3ccccc3)c2=O)c(O)c2ccccc21", "activation": "-0.09%"},
      {"smiles": "CNP1(NC)=Nc2nn(-c3ccccc3)c(N)c2C(c2ccccc2)=N1", "activation": "-1.95%"},
      {"smiles": "O=C(CCN1CCCCC1)NCC(=O)Nc1ccc(Br)cc1C(=O)c1ccccc1", "activation": "-0.6%"},
      {"smiles": "CCCCn1c(=O)c(C(=O)Nc2ccccc2Cl)c(O)c2ccccc21", "activation": "5.68% (active)"},
      {"smiles": "CN(c1ccccc1)c1ccc([N+](=O)[O-])c2nonc12", "activation": "-1.36%"},
      {"smiles": "COc1ccc(-c2nc(CS(=O)CC(=O)N3CCC4(CC3)OCCO4)c(C)o2)cc1", "note": "(stereo not given)", "activation": "-0.05%"},
      {"smiles": "CN(C)CC1CCCCC1OC(=O)c1ccc(Cl)c(Cl)c1", "note": "(stereo not given)", "activation": "0.25%"},
      {"smiles": "Cc1ccccc1CCC[C@@H](CC1CCCCC1)CN(C)C(=O)Oc1ccccc1", "activation": "4.88%"},
      {"smiles": "COc1ccc2c(c1)NP(=S)(c1ccccc1)N2", "note": "(stereo not given)", "activation": "13.1% (active)"},
      {"smiles": "COP(=O)(Sc1ccccc1)C(Cc1ccccc1)NC(=O)OCc1ccccc1", "note": "(stereo not given)", "activation": "-1.13%"},
      {"smiles": "CCCCCn1c(=O)c(C(=O)NCc2ccccc2)c(O)c2ccccc21", "activation": "-0.29%"},
      {"smiles": "COc1ccc(C(=O)C2CN(C)CC2C(=O)c2ccc(OC)cc2)cc1", "note": "(stereo not given)", "activation": "8.46% (active)"},
      {"smiles": "CCOc1ccc(C2SCC(=O)Nc3c2c(C)nn3C2CCOC(C)(C)C2)cc1", "note": "(stereo not given)", "activation": "-2.48%"},
      {"smiles": "CN1CCN(/N=C/c2c[nH]c3ccccc23)CC1", "activation": "1.53%"}
    ]}
  ]
}
